Where “and” joins values, the source holds several entries; their conditions need not be identical. Equal values may be shown once. The campaign covered roughly 16,000 compounds. About 5,700 (36%) were called active. About 24% were inconclusive and are not listed. The list shows a part of the results. Unmarked numbers belong to inactive results. Calls come from the whole dose curve; as a rule, active = well fitted curve in the direction sought with a large enough effect; inconclusive = small, poorly fitted or top-dose-only effect, or effect the other way; inactive = no such curve, though single readings can be large or run the other way.
The molecules below were run against Cytochrome P450 1A2 (Homo sapiens) (UniProt P05177) (assay: Cytochrome panel assay with activity outcomes). Conditions: recombinant CYP, pro-luciferin dealkylation, luminescence, p450-cyp1a2; series mostly up to 57.1 µM; activity, negative = inhibition: at the top concentration.
% is set by controls: 0 for no effect and ±100 for the full control effect.

Sequence of Cytochrome P450 1A2 (Homo sapiens) (P05177 whole entry, looked up): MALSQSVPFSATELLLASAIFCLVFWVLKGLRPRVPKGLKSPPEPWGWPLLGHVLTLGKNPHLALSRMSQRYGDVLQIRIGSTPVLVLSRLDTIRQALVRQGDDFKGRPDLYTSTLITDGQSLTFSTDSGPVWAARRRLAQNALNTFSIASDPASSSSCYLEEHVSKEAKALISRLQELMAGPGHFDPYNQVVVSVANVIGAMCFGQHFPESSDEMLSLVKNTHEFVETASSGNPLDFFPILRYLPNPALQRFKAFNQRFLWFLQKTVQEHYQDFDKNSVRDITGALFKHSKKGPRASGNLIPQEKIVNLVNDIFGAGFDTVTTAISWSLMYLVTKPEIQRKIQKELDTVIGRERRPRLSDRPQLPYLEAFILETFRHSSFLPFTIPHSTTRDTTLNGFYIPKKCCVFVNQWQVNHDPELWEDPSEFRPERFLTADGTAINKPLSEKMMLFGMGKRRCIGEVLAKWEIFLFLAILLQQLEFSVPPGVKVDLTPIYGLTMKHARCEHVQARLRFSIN

Row | Compound | activity, negative = inhibition | AC50
1 | COCCNC(=O)COc1ccc(OCCNC[C@@H](O)COc2ccccc2)cc1 | -35.6% | –
2 | COc1ccc(-n2c(=O)c(-c3cccc(C#N)c3)nc3cnc(N4CCNCC4)nc32)cc1 | – | 15.8 µM (active)
3 | Nc1nnc(C(c2ccccc2)c2ccccc2)s1 | -5.01% | –
4 | Cc1nn(C(=O)c2ccco2)c(C)c1Sc1ccc(Br)cc1 | – | 14.1 µM (active)
5 | CCCCC(=O)Nc1ccc(C(=O)NNC(=O)CCc2ccccc2)cc1 | 0.428% | –
6 | CC1(C)C(=O)N(CCN2CCC(C(=O)c3ccc(F)cc3)CC2)c2ccccc21 | -12.4% | –
7 | CCOc1ccc(C(=O)CN2CCN(S(=O)(=O)c3ccc(F)cc3)CC2)cc1 | – | 20 µM (active)
8 | N#Cc1cccc(-c2nc(NCc3cccnc3)c3ccccc3n2)c1 | – | 0.251 µM (active)
9 | CC(C)CCn1nnnc1C(c1ccc(F)cc1)N1CCN(C(=O)c2ccco2)CC1 (centres undefined) | -26.7% | –
10 | COC(=O)c1ccc(C(=O)OC)c(NC(=O)CSCc2ccc(Br)cc2)c1 | – | 0.891 µM (active)
11 | CCCC1(C)Nc2ccccc2-c2nc3ccccc3n21 (centres undefined) | – | 8.91 µM (active)
12 | CSc1cc2c(cc1C(F)(F)F)N(C(=O)Nc1cccnc1)CC2 | – | 0.000794 µM (active)
13 | Cc1ccccc1NC(=O)CN1CCC(n2nnc3ccccc32)CC1 | -9.11% | –
14 | CC(=O)N[C@@H]1CONC1=O | -16.9% [at 11.4 µM] | –
15 | N#CCCn1c(=O)c(-c2cc(F)cc(F)c2)nc2cnc(Oc3ccccc3)nc21 | – | 2 µM (active)
16 | O=c1c(-c2cccs2)nc2cnc(N3CCNCC3)nc2n1-c1ccccc1 | – | 2.51 µM (active)
17 | O=C(c1cc2sccc2n1Cc1ccccc1)N1CCN(c2nc3ccccc3s2)CC1 | -23.8% | –
18 | Cc1ccc(NC(=O)C2CC(=O)n3c(nc4ccccc43)N2)cc1 (centres undefined) | -8.21% | –
19 | COC(=O)c1cc(OC)c(OC)cc1NC(=O)CSc1ccccc1 | – | 1.78 µM (active)
20 | CC(/C=C/c1ccco1)=N/NC(=O)c1ccccc1Cl | – | 17.8 µM (active)

Row | Compound | activity, negative = inhibition | AC50
21 | CN(C)Cc1ccccc1-c1nc(N(C)Cc2ccco2)c2ccccc2n1 | – | 0.794 µM (active)
22 | C=CCn1c(SCc2ccc(C(=O)Nc3ccccc3)cc2)nnc1-c1ccccc1 | – | 14.1 µM (active)
23 | COc1ccc(-c2nnc(-c3ccc(OCC(C)C)cc3)o2)cc1 | -20.8% | –
24 | CC(=O)O[C@H]1C2=CO[C@H](C)[C@H]3[C@H]4C5=C([C@H](O)[C@H]6O[C@@H]6C5=O)[C@H](O[C@H]4C)[C@@]23C(=O)[C@H]2O[C@@H]21 | -0.486% [at 11.4 µM] | –
25 | COc1ccccc1CNc1ccnc(-c2ccc3c(c2)OCO3)n1 | – | 0.631 µM (active)
26 | CN1CCN(c2ncc3ncc(=O)n(-c4ccccc4)c3n2)CC1 | – | 2.51 µM (active)
27 | CCCC[C@@H]1C[C@H]1C(NC(=O)c1cccs1)c1ccc(Cl)cc1 (some centres undefined) | – | 1 µM (active)
28 | COCC(=O)N1CCC2(CCCN(c3ncccn3)C2)CC1 | -20.4% | –
29 | COCC(=O)N1CCC2(CCCN(c3ccncc3)C2)CC1 | – | inactive
30 | COc1ccc(CCCC(=O)NC2CCCCC2)cc1 | – | 25.1 µM (active)
31 | CC(C)NC(=O)N1CCC2(CC1)CCN(S(C)(=O)=O)CC2 | -8.96% | –
32 | C#CCSc1nc(Cc2ccc(Cl)cc2)nc2ccccc12 | – | 1.26 µM (active)
33 | CCCCNc1c(C(=O)OCC)c(C)nc2c1cnn2CC | – | 63.1 nM (active) and 631 nM (active)
34 | COc1ccccc1CN1CCC2(CCNCC2)CC1 | -5.13% | –
35 | C#CCn1c(S(=O)(=O)Cc2ccc(OC)cc2)nc(-c2ccccc2)c1-c1ccccc1 | -22.5% | –
36 | CC(=O)NS(=O)(=O)c1ccc(NC(=S)NC(=O)C(C)(C)C)cc1 | 3.06% | –
37 | COCCn1c(=O)c(-c2cccs2)nc2cncnc21 | – | 3.16 µM (active)
38 | COc1cccc(-c2cc(NCc3ccccc3OC)ncn2)c1 | – | 1.26 µM (active)
39 | COc1ccc2[nH]cc(CCNc3cc(-c4ccccc4C)ncn3)c2c1 | – | 1 µM (active)
40 | C[N+](C)(CCCCCC[N+](C)(C)CCCN1C(=O)c2cccc3cccc(c23)C1=O)CCCN1C(=O)c2cccc3cccc(c23)C1=O | 10.6% | –

Row | Compound | activity, negative = inhibition | AC50
41 | O=C1C2CCC(C(O)C2)N1Cc1ccccc1 (centres undefined) | 13.7% | –
42 | COc1ccccc1CCn1c(=O)c(-c2ccc(F)cc2)nc2cncnc21 | – | 1 µM (active)
43 | Cc1cc(NC(=O)Nc2ccc(N(C)C)cc2)c2cc(F)cc(F)c2n1 | – | 0.126 µM (active)
44 | COc1ccc(Cl)cc1C(=O)NCCc1ccc(S(=O)(=O)NC(=O)NC2CCCCC2)cc1 | -2.36% [at 25.6 µM] | –
45 | CCN1CCN(c2nc3ccccc3nc2C(C#N)C(=O)OC2CCCCC2)CC1 (centres undefined) | -18.3% | –
46 | FC(F)(F)c1ccccc1-c1cc(N2CCNCC2)ncn1 | – | 5.01 µM (active)
47 | Cc1c(C=NCCOCc2ccccc2)cnn1C | – | 17.8 µM (active)
48 | Cc1ccc(-n2c3c(c(=O)[nH]c2=O)C(NS(=O)(=O)c2ccc(C)cc2)(C(F)(F)F)C(=O)N3)cc1 (centres undefined) | -2.02% | –
49 | C/C(=C\c1ccco1)C1C(C#N)=C(N)Oc2n[nH]c(-c3ccccc3)c21 (centres undefined) | – | 0.2 µM (active)
50 | Cc1cc2ccccn2c1C(=O)c1ccc(Cl)cc1 | – | 3.16 µM (active)
51 | COc1ccccc1-c1nccc(NCc2cccnc2)n1 | – | 0.2 µM (active)
52 | CCc1ccc(-c2ccc(C(=O)C(F)(F)F)[nH]2)cc1 | – | 1.12 µM (active)
53 | CSc1nncc(-c2ccc(F)c(F)c2)n1 | – | 3.55 µM (active)
54 | O=C(CCCc1ccccc1)N1CCN(c2ccc([N+](=O)[O-])cc2)CC1 | -22.5% | –
55 | O=C(NNC(=O)c1sc2ccccc2c1Cl)Nc1ccc(Cl)cc1 | – | 0.501 µM (active)
56 | CC1(c2ccccc2)NC(=O)N(CC(=O)NCCC2=CCCCC2)C1=O (centres undefined) | – | 11.2 µM (active)
57 | CN1CCC2(CC1)CCN(C(=O)c1ccncc1)CC2 | 0.859% | –
58 | COc1ccc(NC(=O)C2(c3ccc(NC(=O)c4ccc(OC(C)=O)cc4)cc3)CCCC2)cc1 | 6.01% | –
59 | COc1ccc(C2=Nc3cccc4cccc(c34)N2)cc1 | – | 0.631 µM (active)

— PubChem BioAssay AID1851 (National Center for Advancing Translational Sciences (NCATS), 2009)
